# Reference: PubChem BioAssay (NCATS)
# Inconclusive results are not listed. Calls of active or inactive are those of the source. Calls follow the shape of the dose curve; as a rule, active = well fitted inhibition curve with a large enough effect; inconclusive = small, poorly fitted or top-dose-only effect; inactive = flat fitted curve, though single readings scatter.
# Assays:
# CRL-7250 = normal cell line; assay: Cytotoxic Profiling of Annotated Libraries Using Quantitative High-Throughput Screening (AID 1296008); conditions: Five cell lines viability, CellTiter-Glo ATP luminescence, 48-72 h; max response: active compounds read low
# Summary of the method: (§1)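 Cells exposed to compounds for 48 or 72 hr at 37 degrees Celsius. Viability read as ATP-coupled luminescence with CellTiter-Glo after 10 min at room temperature.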
# HEK293 = assay: as above; conditions: Five cell lines viability, CellTiter-Glo ATP luminescence, 48-72 h; max response: active compounds read low
# Summary of the method: as §1
# HaCat = assay: as above; conditions: Five cell lines viability, CellTiter-Glo ATP luminescence, 48-72 h; max response: active compounds read low
# Summary of the method: as §1
# KB-3-1 = assay: as above; conditions: Five cell lines viability, CellTiter-Glo ATP luminescence, 48-72 h; max response: active compounds read low
# Summary of the method: as §1
# NIH3T3 = assay: as above; conditions: Five cell lines viability, CellTiter-Glo ATP luminescence, 48-72 h; max response: active compounds read low
# Summary of the method: as §1
# MCC-13 = assay: qHTS assay to identify novel small-molecules to repurpose for Merkel cell carcinoma treatment (AID 1296009); conditions: MCC and control cell lines, CellTiter-Glo viability, 72 h; series mostly up to 46 µM
# Summary of the method: (§2)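 CellTiter-Glo luminescence after 72 hr compound exposure at 37 degree celsius gave cell viability. Libraries NPC and MIPE were run as 8- and 11-point dose responses; RLUs normalized to DMSO (negative) and no-cell (cytotoxicity) controls.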
# MCC-26 = assay: as above; conditions: MCC and control cell lines, CellTiter-Glo viability, 72 h; series mostly up to 46 µM
# Summary of the method: as §2
# MKL-1 = assay: as above; conditions: MCC and control cell lines, CellTiter-Glo viability, 72 h; series mostly up to 46 µM
# Summary of the method: as §2
# MKL-2 = assay: as above; conditions: MCC and control cell lines, CellTiter-Glo viability, 72 h; series mostly up to 46 µM
# Summary of the method: as §2
# UISO = assay: as above; conditions: MCC and control cell lines, CellTiter-Glo viability, 72 h; series mostly up to 46 µM
# Summary of the method: as §2
# WaGa = assay: as above; conditions: MCC and control cell lines, CellTiter-Glo viability, 72 h; series mostly up to 46 µM
# Summary of the method: as §2
# % is scaled to controls: 0 for no effect and ±100 for the full control effect; potency is read from the fitted curve at half-maximal effect.
# Also: nearly all actives have a fitted effect of over 60% in size.
Compound,max response (CRL-7250),max response (HEK293),max response (HaCat),max response (KB-3-1),max response (NIH3T3),Potency (MCC-13),Potency (MCC-26),Potency (MKL-1),Potency (MKL-2),Potency (UISO),Potency (WaGa),outcome (CRL-7250),Potency (CRL-7250),Potency (HEK293),Potency (HaCat),Potency (KB-3-1),Potency (NIH3T3)
O=c1ccn([C@@H]2O[C@H](CO)[C@H](O)[C@@H]2F)c(=O)[nH]1,-4.58% (inactive),-5.58% (inactive),4.18% (inactive),5.55% (inactive),2.94% (inactive),inactive,inactive,inactive,inactive,inactive,inactive,–,–,–,–,–,–
O=C(O)C(=O)Nc1cccc(C2=NN=N[N]2)c1,–,-1.4% (inactive),-4.6% (inactive),7.57% (inactive),-1.86% (inactive),inactive,inactive,inactive,inactive,inactive,inactive,inactive,–,–,–,–,–
COc1cc(C(C)C)c(Oc2cnc(NC(CO)CO)nc2N)cc1I,3.93% (inactive),-7.36% (inactive),-12.7% (inactive),-2.87% (inactive),1.73% (inactive),inactive,inactive,inactive,inactive,inactive,inactive,–,–,–,–,–,–
COC1=C(OC)C(=O)C(CC=C(C)CCC=C(C)CCC=C(C)CCC=C(C)CCC=C(C)CCC=C(C)CCC=C(C)CCC=C(C)CCC=C(C)CCC=C(C)C)=C(C)C1=O,–,-5.18% (inactive),-8.05% (inactive),-1.17% (inactive),4.96% (inactive),inactive,inactive,inactive,inactive,inactive,inactive,inactive,–,–,–,–,–
Cn1cc(CNCC2CCN(c3ncc(C(=O)NO)cn3)CC2)c2ccccc21,–,–,–,–,–,833 nM (active),590 nM (active),–,33.2 nM (active),264 nM (active),29.6 nM (active),–,332 nM (active),187 nM (active),662 nM (active),132 nM (active),526 nM (active)
C=C(C)[C@@H]1CC[C@]2(C(=O)O)CC[C@]3(C)[C@H](CC[C@@H]4[C@@]5(C)CC[C@H](O)C(C)(C)[C@@H]5CC[C@]43C)[C@@H]12,-12.6% (inactive),-13.5% (inactive),1.59% (inactive),-12.2% (inactive),0.0342% (inactive),inactive,–,inactive,inactive,inactive,inactive,–,–,–,–,–,–
CC(=O)[C@]1(O)Cc2c(O)c3c(c(O)c2[C@@H](O[C@H]2C[C@H](N)[C@@H](O)[C@H](C)O2)C1)C(=O)c1ccccc1C3=O,–,–,–,–,–,662 nM (active),1320 nM (active),148 nM (active),105 nM (active),590 nM (active),83.3 nM (active),–,1480 nM (active),132 nM (active),743 nM (active),469 nM (active),264 nM (active)
CS[C@H]1SC[C@@H]2C(=O)N(C)[C@H](C(C)C)C(=O)OC[C@H](NC(=O)c3cnc4ccccc4n3)C(=O)N[C@H](C)C(=O)N(C)[C@@H]1C(=O)N(C)[C@H](C(C)C)C(=O)OC[C@H](NC(=O)c1cnc3ccccc3n1)C(=O)N[C@H](C)C(=O)N2C,–,–,–,–,–,29.6 nM (active),–,–,–,2.6 nM (active),inactive,–,7.4 nM (active),5.3 nM (active),11.8 nM (active),–,–
C[C@@]12C(=O)OC(=O)[C@@]1(C)C1CCC2O1,–,–,–,–,–,–,6620 nM (active),–,4180 nM (active),–,2960 nM (active),–,5260 nM (active),8330 nM (active),26400 nM (active),7430 nM (active),13200 nM (active)
CCC(C=C[C@@H]1OC(=O)C=C[C@H]1C)=C[C@H](C)CC=CC(C)=C[C@@H](C)C(=O)[C@@H](C)[C@H](O)[C@@H](C)CC(C)=CC(=O)O,–,–,–,–,–,98.4 nM (active),–,–,4.9 nM (active),22 nM (active),–,–,55.3 nM (active),17.5 nM (active),110 nM (active),–,124 nM (active)
